In PubChem BioAssay (Tox21):
Where “and” joins values, the source holds several entries; their conditions need not be identical. Identical values can stand only once. Inconclusive results are not listed. Entries that show only a call come without a potency. Calls of active or inactive are those of the source. Calls come from the whole dose curve; as a rule, active = well fitted cell-killing curve with a large enough effect in the repeat runs; inconclusive = weak or mixed curves, or effect the other way; inactive = flat fitted curve, though single readings scatter.

Experiment: Caspase-3/7 induction in HepG2 cells by small molecules, qHTS cell viability counter screen (AID 1346981); note: nearly all actives have a fitted effect of over 30% in size
Conditions: CellTiter-Fluor fluorescence, 17 h; series mostly up to 92.4 µM
How it was run: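 Steps: seed 2,000 HepG2 cells per well; incubate 5 hr at 37 C; pin-add compounds in DMSO; incubate 16 hr; add CellTiter-Fluor; after 1 hr at 37 C and 5% CO2, read fluorescence.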
Potency is the fitted concentration of half-maximal effect.

Row | SMILES | Potency
1 | CCCCCCCC/C=C/CCCOC(C)=O | inactive
2 | CCOC(=O)CC(C)O (centres undefined) | inactive
3 | CCCCCCC(C)OC(=O)COc1nc(F)c(Cl)c(N)c1Cl (centres undefined) | inactive
4 | CCc1ccc(O)c(C(C)(C)C)c1 | inactive
5 | CCCCCCCC(OC)OC | inactive
6 | CCCCCCCCCCCCCCNCCO | inactive
7 | COc1ccc(C#N)cc1 | inactive
8 | CCN=C1C=CC(=C(c2ccc(N(CC)CC)cc2)c2ccc(N(CC)CC)cc2)c2ccccc21 | 8.58 µM (active)
9 | Cn1cnc2ncnc(N)c21 | inactive
10 | COC(=O)C1=C(C)NC(C)=C(C(=O)OCCCN2CCC(c3ccccc3)(c3ccccc3)CC2)C1c1cccc([N+](=O)[O-])c1 (centres undefined) | 29.8 µM (active)
11 | COc1cc(C=C2CCC/C(=C\c3ccc(O)c(OC)c3)C2=O)ccc1O | 29.8 µM (active)
12 | Cc1oc(-c2ccccc2)nc1CCOc1ccc(C[C@H](Nc2ccccc2C(=O)c2ccccc2)C(=O)O)cc1 | 43.3 µM (active)
13 | CC(=O)C=O | inactive
14 | C/C=C/C(=O)Oc1c(CCCCCC(C)C)cc([N+](=O)[O-])cc1[N+](=O)[O-] | 27.3 µM (active)
15 | O=C(O)CC(=O)O | inactive
16 | COc1ccccc1C=O | inactive
17 | Cc1cccc(C)n1 | inactive
18 | CC(=O)OC(OC(C)=O)c1ccc([N+](=O)[O-])o1 | 62.2 µM (active)
19 | CCCCOC(=O)C(C)CC (centres undefined) | inactive
20 | CSc1ccc2c(c1)N(CCC1CCCCN1C)c1ccccc1S2 (centres undefined) | 60.9 µM (active) and 29.8 µM (active)
21 | Oc1cc2ccccc2cc1O | inactive
22 | C[C@@H]1CC[C@H]2C(C)(C)[C@H]3C[C@@]12CC[C@@]3(C)O | inactive
23 | C/C=C/c1ccc(OC)c(OC)c1 | inactive
24 | CCCCCCCOC(=O)c1ccc(O)cc1 | inactive
